Screening results (PubChem BioAssay)
L3MBTL1 inh – inhibitors of human L3MBTL1 | Q9Y468 | AlphaScreen L3MBTL1–H3K9me1 peptide binding | Potency, µM (series often up to 57.1 µM), without a hit: top-dose activity, negative = inhibition, actives largely listed as inhibitors | 230,000 compounds, 0.66% hits | AID 485360; note: % is set by controls: 0 for no effect and ±100 for the full control effect; nearly all actives have a fitted effect of over 60% in size
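Read-out is AlphaScreen signal from streptavidin donor and nickel chelate acceptor beads (10 ug/mL final each) bridging L3MBTL1 (50 nM) and biotinylated K9-monomethylated H3(1-15) peptide (75 nM), after 30 min compound exposure at room temperature.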
GLS inhibitor – glutaminase GLS (human) inhibition | O94925 | GLS enzymatic activity, qHTS titration | Potency, µM (highest dose often 45.5 µM), inactives show top-dose activity change, negative = inhibition, actives largely listed as inhibitors | 410,000 compounds, 0.21% hits; note: % is set by controls: 0 for no effect and ±100 for the full control effect
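Glutamate formation by hKGA was monitored fluorometrically using coupled glutamate oxidase, HRP and Amplex Red. Substrate was added as 1 mM L-glutamine solution; incubation was 30 min at RT after an initial read.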
G9a block – G9a (human) methyltransferase inhibition | Q96KQ7 | G9a H3K9 monomethylation, AlphaScreen, 2 h | Potency, µM (highest dose often 102 µM), inactives show at the highest dose activity, negative = inhibition, hits mostly inhibitors | 350,000 compounds, 8.8% hits | AID 504332; note: % is set by controls: 0 for no effect and ±100 for the full control effect; nearly all actives have a fitted effect of over 75% in size
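Chemiluminescent proximity detection of H3K9 monomethylation, read after 10 min bead incubation in the dark. Reaction: 20 nM G9a, 500 nM biotin-H3K9 peptide, 20 uM SAM cofactor, 2 h, room temperature, following 15 min enzyme-compound preincubation.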
JMJD2A Tudor inh – JMJD2A Tudor domain (human) inhibition; Potency, µM (doses to about 114 µM), without a hit: at the top dose activity change, negative = inhibition, hits mostly inhibitors; AID 504339; 390,000 compounds, 4.4% hits; O75164; AlphaScreen JMJD2A-Tudor / H3K4me3 peptide binding; note: % is set by controls: 0 for no effect and ±100 for the full control effect; nearly all actives have a fitted effect of over 50% in size
HP1b binding inh – blocks HP1-beta chromodomain binding to methylated histone tails; AID 540317; Potency, µM (titrated, usually from 114 µM), for inactives: at the highest dose activity change, negative = inhibition, usual class: inhibitors; P83916; 390,000 compounds, 0.56% hits; AlphaScreen HP1-beta / biotin-H3K9me3 peptide binding; note: nearly all actives have a fitted effect of over 70% in size
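AlphaScreen: HP1-beta (50 nM) preformed 30 min with biotin-H3(1-18)K9me3 peptide (50 nM) in PBS pH 7.4, 0.01% Tween-20. Compound added for 30 min at RT, then streptavidin donor/nickel chelate acceptor beads (10 ug/mL) for 30 min.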
BAZ2B inh – inhibitors of human BAZ2B bromodomain. AID 504333. Q9UIF8. Potency, µM (top dose mostly 114 µM), inactives show at the highest dose activity change, negative = inhibition, most hits filed as inhibitors. 360,000 compounds, 4.4% hits. AlphaScreen BAZ2B-H3K14Ac peptide displacement; note: % is set by controls: 0 for no effect and ±100 for the full control effect; nearly all actives have a fitted effect of over 60% in size
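In this displacement format the biotinylated H3(5-23) peptide acetylated at Lys14 serves as ligand at 50 nM, with BAZ2B at 50 nM in PBS pH 7.4 containing 0.01% Tween-20. Donor and acceptor beads are 10 ug/mL final.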
* = called active by the depositor; [ ] = remark or other dose. In the library only some 10% were active in any assay of this set; here they are far more common. Calls come from the whole dose curve; as a rule, active = well fitted curve in the direction sought with a large enough effect; inconclusive = small, poorly fitted or top-dose-only effect, or another doubt; inactive = no such curve, though single readings can be large; an effect the other way counts as inactive or inconclusive. Potency is the fitted concentration of half-maximal effect.

What do the screens show for `C[S+](C)CC[C@H](N)C(=O)O`?
GLS inhibitor: 16%; G9a block: -11%[12.7 µM]

How did COc1ccccc1C=NN1CCCCCC1 do in these assays?
GLS inhibitor: -10%; JMJD2A Tudor inh: 45µM*; HP1b binding inh: inconclusive

Results for COc1ccc(NC(=O)Nc2cccc(-c3cn4cccnc4n3)c2)cc1 ?
GLS inhibitor: 2%; G9a block: 0%[59 µM]; JMJD2A Tudor inh: -12%; HP1b binding inh: 31%; BAZ2B inh: -16%

How did CCOc1ccc(CC(=O)Nc2nnc3n2CCS3)cc1 do in these assays?
GLS inhibitor: -15%; G9a block: 29%[59 µM]; JMJD2A Tudor inh: 56µM*; HP1b binding inh: -2%[57 µM]; BAZ2B inh: 11%

Results for O=C(c1cccc(Cl)c1)N1CCN(C2CCCCC2)CC1 ?
L3MBTL1 inh: 37%; GLS inhibitor: 2%; JMJD2A Tudor inh: 7.9µM*; HP1b binding inh: inconclusive; BAZ2B inh: inconclusive

What do the screens show for `O=C(O)Cc1sc(N/N=C\c2ccncc2)nc1-c1ccccc1`?
L3MBTL1 inh: -18%; GLS inhibitor: 6%; G9a block: 2µM*; JMJD2A Tudor inh: -7%[11.4 µM]; HP1b binding inh: 17%; BAZ2B inh: -21%

What do the screens show for `CN(C(=O)CSc1nc2ccccc2n1CC(=O)N(C)c1ccc(F)cc1)c1ccccc1`?
GLS inhibitor: -7%; G9a block: -21%[12.7 µM]; JMJD2A Tudor inh: -17%; HP1b binding inh: 29%; BAZ2B inh: -13%

How did Cc1cccc(-c2ccc3ncnc(NCc4cc(C)cs4)c3c2)c1 do in these assays?
L3MBTL1 inh: -3%; G9a block: -7%[12.7 µM]; BAZ2B inh: -2%

What do the screens show for `COc1cccc(CNCC(O)COc2ccc(C(=O)c3ccccc3)cc2)c1` (stereo not given)?
GLS inhibitor: 9%; G9a block: 10µM*; JMJD2A Tudor inh: 56µM*; HP1b binding inh: inconclusive; BAZ2B inh: 50µM*

How did CC(=O)N1CCN(C(=O)CNC(=O)c2cccs2)CC1 do in these assays?
L3MBTL1 inh: -3%; GLS inhibitor: -4%; G9a block: -3%[2.33 µM]; JMJD2A Tudor inh: -11%; HP1b binding inh: 40%; BAZ2B inh: -11%

What do the screens show for `CC(=O)N/C(=C\c1ccccc1)C(=O)Nc1ccccc1C`?
L3MBTL1 inh: -4%; GLS inhibitor: -8%; G9a block: inconclusive; JMJD2A Tudor inh: -14%; HP1b binding inh: 22%; BAZ2B inh: -26%

What do the screens show for `CC(C)(C)C(=O)CN1CCN(C2c3ccccc3-c3ccccc32)CC1`?
GLS inhibitor: 1%; G9a block: 50µM*; JMJD2A Tudor inh: -7%; HP1b binding inh: 23%; BAZ2B inh: -5%

What do the screens show for `COc1cc(/C=C(\C#N)C(=O)Nc2cc(C(F)(F)F)ccc2Cl)ccc1OCC(=O)Nc1cccc(C(F)(F)F)c1`?
L3MBTL1 inh: 0%; GLS inhibitor: 4%; G9a block: 19%[59 µM]; JMJD2A Tudor inh: -20%; HP1b binding inh: 19%; BAZ2B inh: -1%

How did Nc1cc(-c2ccc(Br)cc2)nn1S(=O)(=O)c1cccc2nsnc12 do in these assays?
GLS inhibitor: -7%; G9a block: inconclusive; JMJD2A Tudor inh: inconclusive; HP1b binding inh: -13%; BAZ2B inh: inconclusive

How did O=C1Nc2ccccc2C1Cc1ccccn1 (stereo not given) do in these assays?
L3MBTL1 inh: 0%; GLS inhibitor: 5%; G9a block: inconclusive; JMJD2A Tudor inh: 89µM*; HP1b binding inh: 1%; BAZ2B inh: inconclusive

Results for COc1ccc(N2Cc3ccccc3C2)cc1Cl ?
L3MBTL1 inh: -6%; GLS inhibitor: 0%; G9a block: inconclusive; JMJD2A Tudor inh: inconclusive; HP1b binding inh: 20%; BAZ2B inh: -4%

How did O=C(O)c1cc(-c2cccs2)nn1-c1ccccc1 do in these assays?
L3MBTL1 inh: -10%; GLS inhibitor: 0%; G9a block: 45µM*; JMJD2A Tudor inh: -4%; HP1b binding inh: 28%; BAZ2B inh: -38%

How did COc1ccc(Nc2cc(C(=O)NCCCN(C)Cc3ccccc3)c3ccccc3n2)c(OC)c1 do in these assays?
GLS inhibitor: 19%; G9a block: inconclusive; JMJD2A Tudor inh: 32µM*; HP1b binding inh: inconclusive; BAZ2B inh: inconclusive

What do the screens show for `CN(C)c1ccc(NC(=O)Cn2cc3c(n2)CCCC3)cc1`?
L3MBTL1 inh: -13%; GLS inhibitor: 69%; G9a block: 28µM*; JMJD2A Tudor inh: 50µM*; HP1b binding inh: inconclusive; BAZ2B inh: 40µM*

How did COc1ccc(C2/C=C\CN(Cc3ccccc3)C(C)C(=O)N2Cc2ccc(F)cc2)cc1 (stereo not given) do in these assays?
JMJD2A Tudor inh: -9%; HP1b binding inh: 9%

How did CC(Oc1ccccc1)C(=O)Nc1nc(-c2ccccn2)cs1 (stereo not given) do in these assays?
L3MBTL1 inh: inconclusive; GLS inhibitor: 9%; G9a block: 50µM*; JMJD2A Tudor inh: 20µM*; HP1b binding inh: 16%; BAZ2B inh: 40µM*

What do the screens show for `CCCOc1ccccc1-c1nc(SCC(=O)c2ccccc2)n[nH]1`?
GLS inhibitor: -1%; G9a block: -34%[59 µM]; JMJD2A Tudor inh: -3%; HP1b binding inh: 46%; BAZ2B inh: -7%

How did N#Cc1ccc(OCC(=O)NNC(=S)NC(=O)C2CC2)cc1 do in these assays?
L3MBTL1 inh: 22%; GLS inhibitor: 4%; JMJD2A Tudor inh: 28µM*; HP1b binding inh: 24%

How did CCO/C=C1/C(=O)N(c2ccccc2OC)C(=O)c2ccccc21 do in these assays?
L3MBTL1 inh: -1%; GLS inhibitor: 2%; G9a block: 28µM*; JMJD2A Tudor inh: inconclusive; HP1b binding inh: 18%; BAZ2B inh: -16%

Results for Cc1c(N/N=C(\C#N)C(=O)c2ccccc2)c(=O)n(-c2ccccc2)n1C ?
L3MBTL1 inh: inconclusive; GLS inhibitor: 29%; G9a block: inconclusive; JMJD2A Tudor inh: 56µM*; HP1b binding inh: 73%; BAZ2B inh: 32µM*

How did CCc1ccc(Cn2c(CNS(=O)(=O)c3ccc4c(c3)CCCC4)nc3cccnc32)cc1 do in these assays?
GLS inhibitor: -7%; G9a block: -1%[59 µM]; JMJD2A Tudor inh: -28%; HP1b binding inh: 8%[57 µM]; BAZ2B inh: -7%

What do the screens show for `CC1CCCN(Cc2c(O)ccc3c(=O)c(-c4ccc(Cl)cc4)c(C(F)(F)F)oc23)C1` (stereo not given)?
GLS inhibitor: 0%; G9a block: 0%[59 µM]; JMJD2A Tudor inh: -24%; HP1b binding inh: 12%; BAZ2B inh: -15%

What do the screens show for `Cc1ccccc1NC(=S)N/N=C/C(C)c1ccccc1` (stereo not given)?
L3MBTL1 inh: 18%; GLS inhibitor: -15%; G9a block: 22µM*; JMJD2A Tudor inh: inconclusive; HP1b binding inh: 40%; BAZ2B inh: -26%
